Screening results deposited in PubChem by National Center for Advancing Translational Sciences (NCATS).
Sm TGR inh = S. mansoni TGR enzyme inhibition | Q962Y6 | purified TGR, DTNB reduction, TNB absorbance 405 nm | Potency, µM (doses to about 114 µM), without a hit: at the top dose activity change, negative = inhibition, hits mostly inhibitors | 360,000 compounds, 3% hits | AID 485364; note: % is set by controls: 0 for no effect and ±100 for the full control effect; nearly all actives have a fitted effect of over 60% in size
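TGR 20 nM + NADPH 100 uM (dispensed conc.), cpd preinc 15 min RT; start with NADPH (500 uM addition) then DTNB (15 mM addition). Kinetic TNB absorbance, 405 nm filter. Four-parameter Hill fit across titration.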
SARS PLpro yeast = SARS-CoV PLP inhibition in yeast. S. cerevisiae expressing SARS-CoV PLpro, growth rescue. Potency, µM (titrated, usually from 32.9 µM), inactives show at the highest dose activity, positive = growth rescue, most hits filed as activators. 330,000 compounds, 0.19% hits; calls by dose curve; note: 0% is about no effect; nearly all actives have a fitted effect of over 55% in size
AmpC no deterg = inhibitors of E. coli AmpC beta-lactamase without detergent. P00811. AmpC nitrocefin hydrolysis, absorbance 480 nm, 0.0001% Triton. Potency, µM (titrated, usually from 57.1 µM), without a hit: top-dose activity change, negative = inhibition, actives largely listed as inhibitors. 330,000 compounds, 0.52% hits;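 note: plate controls were no compound for no effect and no enzyme for full effect; nearly all actives have a fitted effect of over 20% in size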
Target sequence (P00811 whole entry, looked up): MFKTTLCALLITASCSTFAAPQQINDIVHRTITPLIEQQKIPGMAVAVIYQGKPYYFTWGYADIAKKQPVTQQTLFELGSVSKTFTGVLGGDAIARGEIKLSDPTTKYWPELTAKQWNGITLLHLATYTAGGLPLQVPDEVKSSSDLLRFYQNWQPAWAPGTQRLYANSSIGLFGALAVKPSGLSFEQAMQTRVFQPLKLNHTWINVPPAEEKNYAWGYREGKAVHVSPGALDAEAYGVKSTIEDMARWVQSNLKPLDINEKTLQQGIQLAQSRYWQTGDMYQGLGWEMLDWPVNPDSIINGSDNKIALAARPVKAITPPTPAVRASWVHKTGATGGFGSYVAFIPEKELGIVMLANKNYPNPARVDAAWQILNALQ
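AmpC (5.3 nM in the dispensed reagent) in 20 mM phosphate pH 7.0 with 0.01% (detergent screen) or 0.0001% Triton X-100 was preincubated with compounds for 15 min at room temperature. Nitrocefin was then added from an 800 uM solution, and hydrolysis was followed at 480 nm.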
RE007 growth inh = less growth of the S. pombe RE007 Vpr strain. S. pombe RE007 Vpr strain, BacTiter-Glo ATP luminescence, 24 h. Potency, µM (doses to about 92.2 µM), for the others: at the highest dose activity change, negative = less growth, usual class: inhibitors. 360,000 compounds, 0.21% hits; active = well fitted falling curve with a large enough effect; inconclusive = small, poorly fitted or top-dose-only effect; inactive = no such curve, though single readings can be large or run the other way; note: % is set by controls: 0 for no effect and ±100 for the full control effect; nearly all actives have a fitted effect of over 50% in size
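Fission yeast RE007 carrying one integrated HIV-1 vpr copy, seeded at OD 0.01 in PMG+AL medium with 23 nL pinned compound. Grown 24 h at 30 degrees; viability read by BacTiter-Glo luminescence after 5 min.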
Tb PYK inh = T. brucei pyruvate kinase inhibition; 410,000 compounds, 0.12% hits; Q57TT1; Potency, µM (series often up to 76.8 µM), for the others: top-dose activity, negative = inhibition, hits mostly inhibitors; TbPYK enzyme, Kinase-Glo Plus ATP luminescence, 45 min; note: % is set by controls: 0 for no effect and ±100 for the full control effect; nearly all actives have a fitted effect of over 50% in size
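Assay buffer: 50 mM TEA pH 7.2, 100 mM KCl, 10 mM MgCl2, 0.05% BSA, 0.01% Tween-20. Pyruvate kinase from T. brucei plus substrate met compound, then ADP (130 uM final). Luminescence was read post 45 min RT.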
AmpC inh detg = inhibitors of E. coli AmpC beta-lactamase with detergent | P00811 | AmpC hydrolysis of nitrocefin, absorbance 480 nm, 0.01% Triton | Potency, µM (series often up to 114 µM), for inactives: at the top dose activity change, negative = inhibition, actives largely listed as inhibitors | 370,000 compounds, 0.041% hits | AID 485294;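 note: 0% = no-compound wells and -100% = no-enzyme wells; nearly all actives have a fitted effect of over 25% in size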
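20 mM phosphate pH 7.0 + 0.01% (detergent screen) or 0.0001% Triton X-100; 5.3 nM AmpC reagent; cpd preinc 15 min RT; nitrocefin (800 uM stock) to start; A480 q20 s × 4 min; Activity was normalised to no-enzyme and no-compound control wells.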
The depositor's hits bear a star; u = inconclusive; x = not tested or not shown; [ ] = dose if it differs, or a comment. Only some compounds are listed: those with a hit (about 3.3% of all), similar ones and a draw of the others. Unless noted, calls come from the whole dose curve; as a rule, active = well fitted curve in the direction sought with a large enough effect; inconclusive = small, poorly fitted or top-dose-only effect, or another doubt; inactive = no such curve, though single readings can be large; an effect the other way counts as inactive or inconclusive. Potency is the fitted concentration of half-maximal effect.

SMILES	Sm TGR inh	SARS PLpro yeast	AmpC no deterg	RE007 growth inh	Tb PYK inh	AmpC inh detg
Cc1ccccc1C(=O)N1CC/C(=N/OS(=O)(=O)O)c2ccc(Cl)cc21	x	x	x	x	-8.0%	x
O=C(COC(=O)c1ccco1)Nc1nc2c(F)c(F)c(F)cc2s1	-3.3%	-2.2%	-38.6%	10.2%	0.1%	-10.3%
Cc1cc(N2C(=O)C(O)=C(C(=O)c3cc4ccccc4o3)C2c2cccs2)no1 (stereo not given)	56.2µM*	-2.2%	-53.9%	-8.0%	-5.9%	6.8%
CCOC(=O)c1c(-c2ccco2)csc1NC(=O)COC(=O)c1cnccn1	7.94µM*	0.0%	45.5%	7.1%	-3.4%	0.0%
O=Cc1ccc2noc(-c3ccc(Cl)cc3)c2c1	50.1µM*	-3.4%	-21.4%	-30.0%	-3.4%	2.5%
Cc1nc2ccccn2c1C(=O)N/N=C/c1ccc(CNC(=O)C(=O)Nc2ccccc2)o1	-17.8%	5.4%	2.3%	-18.7%	0.0%	u
N#CC(=C=[N-])c1nc2ccccc2nc1-[n+]1cccc(NC(=O)c2ccccc2)c1	39.8µM*	0.0%	-3.5%	-5.1%	-2.4%	7.3%
O=C(O)CCn1ccc2cc(S(=O)(=O)N3CCCCC3)ccc21	-5.8%	x	x	x	-2.3%	-3.7%
COc1ccc(C(NC(=O)/C=C/c2ccco2)c2ccc(OC)c(OC)c2)cc1OC	8.91µM*	-1.5%	105.8%	3.6%	-27.2%	-7.5%
O=C(O)CN1C(=O)/C(=C\c2cc(Br)ccc2OCc2ccc([N+](=O)[O-])cc2)SC1=S	u	1.9%	20µM*	9.5%	-18.6%	-4.5%
COc1cccc(N2CCN(C3CC(=O)N(c4ccc(F)c(Cl)c4)C3=O)CC2)c1 (stereo not given)	50.1µM*	-39.0%	87.6%	28.2µM*	-8.1%	-1.8%
O=C(O)/C=C/c1nc(-c2ccccc2)n2ccccc12	2.51µM*	-20.1%	-22.1%	-8.2%	-3.2%	-3.3%
Cc1ccc(S(=O)(=O)N(CC(=O)NC2CCCC2)c2cccc(C)c2)cc1	-10.8%	u	-4.7%	-3.0%	-2.8%	-7.3%
Cc1oc(-c2ccc(C(=O)NCCC(C)C)cc2)nc1CS(=O)(=O)c1ccccc1	35.5µM*	x	x	x	-19.3%	23.5%
COc1ccc(C(NC(=O)c2ccco2)c2ccc(OC)c(OC)c2)cc1 (stereo not given)	0.0%	-3.8%	0.0%	7.3%	-11.2%	-12.4%
O=c1c(C(c2nnnn2C2CCCCC2)N2CCCCC2)coc2ccc(Cl)cc12 (stereo not given)	28.2µM*	-4.8%	-12.7%	-15.3%	-16.0%	-2.1%
O=S1(=O)c2ccccc2N=NN1Cc1cc(Cl)cc(Cl)c1	0.0%	x	x	x	x	0.7%
CC(=O)Nc1ccc(Nc2nc3ccc(Cl)cc3n3cnnc23)cc1	5.8%	x	x	x	0.0%	13.8%
COc1ccc(CCNC(=O)c2ccc3nc(-c4ccco4)c(-c4ccco4)nc3c2)cc1OC	3.16µM*	-9.4%	77.0%	-5.1%	u	5.1%
COc1ccc(NC(=S)NC(NC(=O)c2cccc(Cl)c2)C(Cl)(Cl)Cl)c([N+](=O)[O-])c1 (stereo not given)	-0.7%	-22.2%	-16.1%	-7.5%	-2.3%	-9.5%
CS(=O)(=O)N(CC(=O)Nc1ccc2c(c1)OCO2)Cc1ccccc1	-6.7%	1.3%	u	-3.1%	3.0%	-3.6%
CCOC(=O)c1c(C)oc2c1c1c(c3ccccc32)OCN(Cc2ccccn2)C1	0.355µM*	-17.9%	5.5%	-24.4%	-7.0%	-2.6%
CCOC(=O)c1ccccc1Nc1cn(C(C)=O)c2ccccc12	47.2%	4.5%	-7.8%	-9.6%	-6.0%	0.5%
O=S1(=O)c2ccccc2N=NN1Cc1ccc(Cl)cc1	2.51µM*	-2.8%	-52.8%	8.7%	0.0%	-1.2%
Cc1ccc(-c2nc3ccc(C(=O)O)cc3nc2-c2ccc(C)cc2)cc1	7.6%	1.0%	-29.9%	2.4%	-2.1%	-10.3%
SMILES	Sm TGR inh	SARS PLpro yeast	AmpC no deterg	RE007 growth inh	Tb PYK inh	AmpC inh detg
COc1ccccc1-n1c(-c2ccco2)n[nH]c1=S	-28.8%	-1.2%	-17.9%	14.7%	10µM*	-7.9%
Cc1nnc(NC(=O)CSc2nccn2Cc2ccc(Cl)cc2)s1	-0.2%	x	x	x	-0.5%	-2.8%
Cc1ccc(CNC(=O)C2CCCN(C(=O)Nc3ccc(F)cc3)C2)cc1 (stereo not given)	1.0%	-0.9%	0.2%	3.7%	-1.3%	-7.7%
O=C1NC(c2ccccc2)C(C(=O)c2cccs2)C(O)(C(F)(F)F)N1 (stereo not given)	31.6µM*	-14.8%	-17.5%	4.0%	-7.9%	u
CCOC(=O)c1ccccc1NC(=O)Cn1c(=O)n(-c2ccc(CC)cc2)c(=O)c2c(C)c(C(=O)N(C)C)sc21	-2.5%	x	x	x	1.6%	0.0%
CO[C@@H]1[C@@H]([C@H](C)[C@@H]2O[C@@]3(CC[C@@](C)([C@H]4CC[C@@](C)([C@H]5O[C@H]([C@H]6O[C@](C)(O)[C@H](C)C[C@@H]6C)C[C@H]5O[C@H]5C[C@@H](OC)[C@H](OC)[C@@H](C)O5)O4)O3)C[C@@H](O)[C@@H]2C)O[C@@](O)(CC(=O)O)[C@H](C)[C@H]1OC	x	x	x	x	0.3%	x
S=c1[nH]nc(-c2ccco2)n1-c1cccc2ccccc12	u	-2.6%	-18.4%	2.4%	2.82µM*	u
Cc1ccccc1CNC(=O)c1ccc(-c2nc(CS(=O)(=O)c3ccccc3)c(C)o2)cc1	u	x	x	x	-3.6%	22.3%
COc1ccc(C(=O)c2cnc3ccc(C)cc3c2S(=O)(=O)c2ccccc2)cc1	-2.9%	x	x	x	-18.5%	2.5%
CCOC(=O)c1c(-c2ccc(C)o2)csc1NC(=O)CN1CCC(C(N)=O)CC1	14.1µM*	0.1%	155.1%	1.7%	-2.0%	0.8%
O=C1c2cccc(O)c2C(=O)c2c(O)cccc21	-16.3%	-32.5%	-19.2%	x	-2.6%	-6.0%
COc1cccc(NC(=O)CCCOc2cc(=O)n(C)c3ccccc23)c1	-1.8%	2.1%	47.7%	-9.6%	0.6%	-2.1%
COc1ccccc1N1CCN(C(c2ccc(N(C)C)cc2)c2nnnn2CCc2ccccc2)CC1 (stereo not given)	39.8µM*	2.1%	21.2%	12.6%	2.0%	u
Cc1ccc(/C=N/NC(=O)Cn2cnc3c2c(=O)n(C)c(=O)n3C)s1	8.2%	-4.6%	-16.1%	-0.6%	-2.0%	1.1%
O=C(Nc1cccc(C(F)(F)F)c1)c1ccc2nc(-c3ccco3)c(-c3ccco3)nc2c1	3.55µM*	0.0%	-52.7%	-2.5%	u	-7.1%
